Sampled rows, rich in hits. Any-hit rate of the full collection: about 2.3%.
SENP8 block-1 – blocks human SENP8 cleavage of Nedd8 substrate; Q96LD8; recombinant SENP8, Nedd8 substrate fluorescence; inhibition, % at 20 µM; hit rate 0.64% among 360,000; in the data active = inhibition mostly above about 40%, no sharp cut-off; inactive = mostly below about 27%
Target sequence (Q96LD8 whole entry, looked up): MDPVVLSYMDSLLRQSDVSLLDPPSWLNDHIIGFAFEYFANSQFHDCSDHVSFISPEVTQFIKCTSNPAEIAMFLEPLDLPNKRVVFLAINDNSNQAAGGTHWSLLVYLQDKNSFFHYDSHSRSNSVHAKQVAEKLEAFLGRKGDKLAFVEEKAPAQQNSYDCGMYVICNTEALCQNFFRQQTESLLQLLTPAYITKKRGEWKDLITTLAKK
HSP90 refold inh – inhibitors of HSP90 luciferase refolding in rabbit reticulocyte lysate; luciferase refolding luminescence, 3 h; inhibition, % at 5.6 µM; hit rate 0.91% among 290,000; AID 1789;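 active = inhibition above the screen-wide mean plus 3 SD, computed separately per campaign, cut at about 16% in these data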;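 note: 0% = DMSO wells and 100% = 60 µM geldanamycin wells; inhibitors lower the luminescence because luciferase stays unfolded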
SENP8 block-2 – blocks the human protease SENP8. Q96LD8. hit rate 1.2% among 330,000. inhibition, % at 10 µM. purified SENP8, Z-RLRGG-aminoluciferin cleavage, luminescence. AID 2540; in the data active = inhibition above about 50%
SENP6 inh – SENP6 protease inhibition; Q9GZR1; Recombinant SENP6 catalytic domain, aminoluciferin luminescence; inhibition, % at 10 µM; hit rate 1.8% among 330,000;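 active = inhibition above about 50% at the single tested dose, limit read from the data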;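 note: plate controls were DMSO wells with enzyme for no effect and DMSO wells lacking enzyme for full effect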
SENP7 inh – inhibitors of human SENP7 protease. Q9BQF6. recombinant SENP7, Z-RLRGG-aminoluciferin luminescence, 40 min. inhibition, % at 5 µM. hit rate 1.5% among 330,000;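 active = inhibition above about 50% at the single test dose, limit read from the data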;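 note: plate controls were DMSO with enzyme for no effect and no enzyme buffer wells for full effect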
Target sequence (Q9BQF6 706-1050 limits assumed): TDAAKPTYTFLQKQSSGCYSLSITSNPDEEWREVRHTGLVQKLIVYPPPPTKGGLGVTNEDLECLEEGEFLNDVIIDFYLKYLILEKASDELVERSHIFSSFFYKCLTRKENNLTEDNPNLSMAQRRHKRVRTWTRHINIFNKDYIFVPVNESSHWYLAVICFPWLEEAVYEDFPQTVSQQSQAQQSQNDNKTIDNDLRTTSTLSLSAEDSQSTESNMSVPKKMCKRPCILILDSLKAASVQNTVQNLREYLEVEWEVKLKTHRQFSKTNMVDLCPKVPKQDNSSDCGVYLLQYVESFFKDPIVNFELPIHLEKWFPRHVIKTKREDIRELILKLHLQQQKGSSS
LGR2 antag – Drosophila LGR2 receptor signaling inhibition | HEK293 LGR2, CRE-luciferase, bursicon-stimulated, 4 h | inhibition, % at 9.99 µM | hit rate 0.35% among 380,000 | AID 720647;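 active = drop in luminescence signal, shown as inhibition above about 50% in the replicate tests, limit read from the data, passing the limit was not always enough; inconclusive = probably only some replicates passing the limit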;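 note: agonist challenge used bursicon conditioned medium at about half maximal strength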
HSP90 confirm – HSP90 inhibition, confirmation assay. hit rate 64% among 2,300. inhibition, % at 5.9 µM. rabbit reticulocyte lysate, luciferase refolding luminescence, 3 h. shares compounds with HSP90 refold inh; in the data active = inhibition above about 18%;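 note: 0% = vehicle wells and 100% = reference inhibitor wells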
luciferase ctr – blocks native firefly luciferase in HSP90 counter-screen | shares compounds with HSP90 refold inh | purified native firefly luciferase, luminescence | inhibition, % at 5.9 µM | hit rate 48% among 2,300 | AID 1847;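 active = inhibition above the mean inhibition of all tested sample wells plus 3 SD, cut at about 10% in these data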;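 note: 0% = DMSO with luciferase and 100% = wells lacking luciferase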
An asterisk follows results filed as active; i = inactive; u = inconclusive; x = not tested or not shown.

SMILES | SENP8 block-1 | HSP90 refold inh | SENP8 block-2 | SENP6 inh | SENP7 inh | LGR2 antag | others
CC1=NN(c2ccccc2)C(=O)C1/C=C1\C(=O)NC(=O)N(c2cc(C)cc(C)c2)C1=O (stereo not drawn) | 40.4* | 7.2 | -1.4 | 9.5 | 3.7 | x
CC1=NN(c2ccccc2)C(=O)C1/C=C1/C(=O)NC(=O)N(c2cc(C)cc(C)c2)C1=O (stereo not drawn) | 27.8 | 9.6 | -5.5 | -18.3 | -0.5 | x
CN1CCc2cc3c(c4c2C1Cc1ccccc1-4)OCO3 (stereo not drawn) | -293.2 | 15.5 | 63.6* | 70.1* | 50.2* | 3.6
CCCCN=C[C@]12CCC(O)CC1(O)CCC1[C@@H]2CC[C@]2(C)[C@H](C3C=CC(=O)O3)CCC12O (stereo partly drawn) | 14.0 | 1.1 | -1.0 | 2.8 | 0.0 | 85.5*
COC(=O)[C@@H]1[C@@H](CO)[C@@H]2Cn3c(ccc(-c4ccccc4)c3=O)[C@H]1N2C(=O)c1ccccc1F | x | x | x | x | x | 3.7
CCCCn1c(NS(=O)(=O)c2ccccc2)c(C(=O)OCC)c2nc3ccccc3nc21 | -353.8 | 18.1* | x | x | x | 5.1 | HSP90 confirm=-1.5;luciferase ctr=-4.1
C[C@H](CO)N1C[C@H](C)[C@H](CN(C)C(=O)Oc2cccc3ccccc23)OCc2cn(nn2)CCCC1=O | x | x | x | x | x | -8.6
C=CCc1cc(OC)c2c(c1)OCO2 | 22.0 | x | 4.2 | -4.0 | -2.7 | 11.9
CC1CC(C)CC(C)C(O)C(C#N)=CC=CCC(C2CCCC2C(=O)O)OC(=O)CC(O)C(C)C1 (stereo not drawn) | 21.7 | x | x | x | x | 74.8*
CCc1ccc(CNCCc2c[nH]c3ccccc23)cc1 | 5.1 | 19.1* | -2.3 | -15.0 | 6.6 | 2.9 | HSP90 confirm=0.9;luciferase ctr=-4.3
CC(=O)OC1CC2(O)C3CCC4CC(O)CCC4(C)C3CCC2(C)C1C1=CC(=O)OC1 (stereo not drawn) | 4.4 | x | x | x | x | 90.3*
O=C1NC2C(=CC(O)C(O)C2O)c2cc3c(c(O)c21)OCO3 (stereo not drawn) | -43.5 | x | x | x | x | 106.3*
C[C@H]1O[C@@H](OC2CC[C@]3(C=O)[C@H]4CC[C@]5(C)[C@@H](C6=CC(=O)OC6)CC[C@]5(O)[C@@H]4CC[C@]3(O)C2)CC2OC(C)(C)OC21 (stereo partly drawn) | 7.9 | 1.0 | x | x | x | 80.9*
O=C(Cc1cccnc1)N1CCCCN2[C@@H](CO)[C@H](c3ccc(/C=C/c4ccccc4)cc3)[C@@H]2C1 | x | x | x | x | x | 2.6
O=C1NC2C(=CC(O)C(O)C2O)c2cc3c(cc21)OCO3 (stereo not drawn) | -59.0 | x | x | x | x | 104.7*
COC(=O)[C@@H]1[C@@H](C(=O)OC)C2(c3ccccc3-c3ccccc32)N(c2ccc(Cl)cc2)N1C#N | 0.3 | 10.1 | -1.4 | -15.0 | 6.1 | 36.2
COc1cccc2c1C(=O)c1c(O)c3c(c(O)c1C2=O)CC(O)(C(C)=NO)CC3OC1CC(N)C(O)C(C)O1 (stereo not drawn) | 29.2 | x | x | x | x | 62.9*
CC12CC[C@H]3[C@@H](CCC4(O)C[C@H](O)CCC34/C=N/NC(=O)c3ccccc3Cl)C1(O)CCC2C1=CC(=O)OC1 (stereo partly drawn) | 37.7 | 2.9 | -7.7 | -1.8 | -5.7 | 21.4
O=c1c2ccccc2nc(/C=C/c2ccc(O)cc2)n1-c1ccccc1O | -399.4 | -1.5 | 2.2 | 4.5 | 1.1 | 4.0
C[C@]12CCC3C(CCC4=CC(O)CC[C@@]43/C=N/O)C1(O)CCC2C1=CC(=O)OC1 (stereo partly drawn) | 15.8 | -1.9 | -1.7 | -1.4 | 7.9 | 81.9*
COC(=O)[C@]12OC[C@]34C([C@@H](O)[C@@H]1O)[C@]1(C)CC(=O)C(O)=C(C)[C@@H]1C[C@H]3OC(=O)[C@H](O)[C@@H]24 (stereo partly drawn) | 12.3 | x | -5.4 | -1.2 | -7.1 | 93.2*
CC(C)(C)OC(=O)c1c(N)n(Cc2ccco2)c2nc3ccccc3nc12 | i | 28.6* | 1.6 | 1.4 | 14.2 | x | HSP90 confirm=5.8;luciferase ctr=2.5
O=c1[nH]c2c(c(=O)n1C1CCCCC1)CCC2 | 0.0 | 27.7* | -6.3 | -11.1 | 1.8 | 28.7 | HSP90 confirm=-3.7;luciferase ctr=-10.5
Cc1nn(C2CCOC(C)(C)C2)c2c1C(c1ccc3c(c1)OCO3)SCC(=O)N2 (stereo not drawn) | -14.7 | 1.6 | 6.3 | -10.8 | 10.9 | x
CC=Cc1ccc2n(c1=O)C[C@H]1[C@H](CO)[C@@H](C(=O)OC)[C@@H]2N1CC1CCCCC1 (mixture of isomers) | x | x | x | x | x | -8.1
SMILES | SENP8 block-1 | HSP90 refold inh | SENP8 block-2 | SENP6 inh | SENP7 inh | LGR2 antag | others
CSc1nc(N)c(N=Nc2ccc([As](=O)(O)O)cc2)c(=O)[nH]1 | 8.7 | 21.2* | -2.3 | -1.4 | 7.9 | -3.1 | HSP90 confirm=22.4*;luciferase ctr=-14.5
O=C1c2ccccc2-c2cc3ccccc3cc21 | -5.0 | x | x | x | x | -75.7
O=c1[nH]c(=S)[nH]c(O)c1N=Nc1cccc(S(=O)(=O)N2CCOCC2)c1 | 32.2 | 0.6 | 0.6 | -6.8 | -0.2 | 6.6
CCOC(=O)c1ccc(NC(=O)C2C3C=CC(O3)C2C(=O)O)cc1 (stereo not drawn) | x | 35.2* | -17.1 | -11.5 | -5.7 | x | HSP90 confirm=-8.3;luciferase ctr=-14.9
O=C(O)[C@H]1[C@H](CO)[C@H]2Cn3c(ccc(C4=CCCCC4)c3=O)[C@@H]1N2C(=O)Cc1ccccn1 | x | x | x | x | x | -12.8
CCOC(=O)[C@]12Cc3cc(OC)ccc3[C@H]1N(C1CCCCC1)C(=O)c1ccccc12 | 5.5 | x | x | x | x | 50.4*
O=c1c2ccccc2nc(/C=C/c2ccc(F)cc2)n1-c1ccccn1 | x | 26.4* | 10.8 | 8.2 | 2.1 | x | HSP90 confirm=-8.5;luciferase ctr=-11.5
CCOC(=O)[C@]12Cc3cc(Cl)ccc3[C@H]1N(C1CCCCC1)C(=O)c1ccccc12 | 5.0 | x | x | x | x | x
COC(=O)[C@H]1[C@H](CO)[C@H]2Cn3c(ccc(-c4cncnc4)c3=O)[C@@H]1N2S(=O)(=O)c1ccccc1C | x | x | x | x | x | -14.0
COC(=O)[C@@H]1[C@@H](CO)[C@@H]2Cn3c(ccc(-c4ccc(F)cc4)c3=O)[C@H]1N2Cc1cccnc1 | x | x | x | x | x | -4.0
CCCNC(=O)N1[C@@H]2c3ccc(-c4cccc(C(=O)N(C)C)c4)c(=O)n3C[C@H]1[C@H](CO)[C@H]2C(=O)O | x | x | x | x | x | 2.0
O=C1C=C(N2CC2)c2ccccc2C1=O | 63.8* | x | x | x | x | 18.1
COC(=O)C[C@]1(C(=O)OC)CN(C#N)N(c2ccc(Cl)cc2)C12c1ccccc1-c1ccccc12 | 19.8 | 32.2* | -2.0 | -15.0 | 2.0 | 77.9* | HSP90 confirm=58.7*;luciferase ctr=1.0
COC(=O)[C@H]1[C@H](CO)[C@H]2Cn3c(ccc(C4=CCCCC4)c3=O)[C@@H]1N2Cc1ccccc1OC | x | x | x | x | x | 5.5
COc1ccc2c(c1)/C(=C/c1cnc[nH]1)C(=O)N2 | 30.7 | -1.4 | 1.4 | 3.6 | 5.9 | 95.2*
O=C(CCC(=O)N1C[C@H]2C[C@@H](C1)c1cccc(=O)n1C2)NCc1ccccc1 | 20.7 | -2.9 | -2.4 | -18.6 | -3.2 | 6.5
O=c1[nH]c(=S)[nH]c(O)c1N=Nc1ccc(S(=O)(=O)N2CCOCC2)cc1 | 35.0 | -1.4 | -10.9 | -14.2 | 0.3 | 19.6
O=c1[nH]c(O)c(N=Nc2ccc3c(c2)OCCO3)c(=O)[nH]1 | -25.0 | 73.0* | -13.6 | 19.3 | 0.5 | 67.2* | HSP90 confirm=70.7*;luciferase ctr=70.3*
COC(=O)[C@@H]1[C@@H](CO)[C@@H]2Cn3c(ccc(-c4ccccc4F)c3=O)[C@H]1N2Cc1cccnc1 | x | x | x | x | x | 21.9
COC(=O)[C@H]1[C@H](CO)[C@H]2Cn3c(ccc(C4=CCCCC4)c3=O)[C@@H]1N2CC1CCCC1 | x | x | x | x | x | 7.6

Screening results (PubChem BioAssay)
